Source: PubChem BioAssay (The Scripps Research Institute Molecular Screening Center)
The list is not random: actives were taken first. Their share in the collection is about 3.5%.
TEAD-YAP block: TEAD-YAP interaction inhibition; 1.4% of 640,000 active; inhibition, % at 9.12 µM; AID 1259422; HEK-TIYL cells, TEAD-Gal4/YAP UAS-luciferase luminescence; in the data active = inhibition above about 32%
MITF primary: inhibitors of human MITF. 0.91% of 650,000 active. O75030. AlphaScreen MITF homodimerization, bead proximity signal. inhibition, % at 2.6 µM; in the data active = inhibition above about 50%
GPR151 ag: activators of human GPR151. Q8TDV0. PathHunter beta-arrestin GPR151 cells, luminescence. activation, % at 11.2 µM. 1% of 650,000 active. AID 1508602; in the data active = activation above about 4.9%
Target sequence (Q8TDV0 whole entry, looked up): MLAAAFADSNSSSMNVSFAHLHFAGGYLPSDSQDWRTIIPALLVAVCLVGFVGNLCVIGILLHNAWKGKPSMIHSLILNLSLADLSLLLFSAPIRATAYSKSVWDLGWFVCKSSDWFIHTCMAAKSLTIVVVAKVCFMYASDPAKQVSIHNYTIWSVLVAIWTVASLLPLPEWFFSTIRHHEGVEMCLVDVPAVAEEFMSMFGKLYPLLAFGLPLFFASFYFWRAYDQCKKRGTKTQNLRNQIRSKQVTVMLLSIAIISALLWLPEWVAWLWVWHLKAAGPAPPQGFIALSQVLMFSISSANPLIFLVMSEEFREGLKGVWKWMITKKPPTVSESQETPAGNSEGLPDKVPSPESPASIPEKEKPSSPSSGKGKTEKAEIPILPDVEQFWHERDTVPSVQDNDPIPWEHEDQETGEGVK
FBW7 act: activators of human E3 ligase FBW7. Q969H0. AlphaScreen FBW7–phospho-cyclin E peptide binding, activator screen. normalized activity (activation), % at 26.1 µM. 0.13% of 650,000 active. AID 1259310; in the data active = normalized activity above about 1.9%;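 note: purified mutant Fbw7 with reduced substrate affinity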
MITF confirm: confirmation of human MITF inhibitors. shares compounds with MITF primary. AlphaScreen MITF homodimerization, biotin/His-MITF beads. inhibition, % at 2.6 µM. 16% of 4,700 active;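 active = inhibition above a cutoff derived from the DMSO control wells, cut at about 28% in these data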;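 note: inhibitors lower the bead chemiluminescence by keeping MITF from dimerizing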
AS interf ctr: AlphaScreen optical interference, counter-screen | shares compounds with MITF primary | LysRS AlphaScreen counterscreen, signal interference, triplicate | inhibition, % at 2.6 µM | 7.6% of 4,700 active;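 active = inhibition above a cutoff derived from the DMSO control wells, cut at about 30% in these data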
Numbers stand for hits; n = inactive; x = no result shown; ! = not active in a repeat.

SMILES | TEAD-YAP block | MITF primary | GPR151 ag | FBW7 act | MITF confirm | AS interf ctr
Clc1cccc(CN2CCN(C3CCCCC3)CC2)c1 | n | 74.1 | n | n | n | n
COc1cc(OC)c(OC)cc1CN1CCN(Cc2cccc(Br)c2)CC1 | n | 73.2 | n | n | n | n
COc1ccc(CCN2C(=O)CC(C(=O)Nc3ccc(F)cc3)SC2=Nc2ccc(Cl)cc2)cc1OC (stereo not given) | n | n | n | n | x | x
COc1cc(CNC2CCCC2)cc(OC)c1 | n | n | n | n | x | x
CCOC(=O)CSc1nc2ccsc2c(=O)n1Cc1ccco1 | n | n | n | n | x | x
COc1cc(CN2CCN(Cc3ccccc3Cl)CC2)c([N+](=O)[O-])cc1OC | n | 82.3 | n | n | n | n
CC(C)CCOc1ccc(/C=N/n2cnnc2)cc1 | n | n | n | n | x | x
CC(=O)Nc1ccc(NC(=O)C(C)Oc2cccc(C)c2)cc1 (stereo not given) | n | n | n | n | x | x
CCOC(=O)C1=CN(Cc2ccc(Cl)cc2)C=C(C(=O)OCC)C1c1ccccc1Br | n | n | n | n | x | x
COc1ccc(OC)c(CN2CCN(C(=O)c3ccncc3)CC2)c1 | n | 74.0 | n | n | n | n
O=S(=O)(c1ccccc1Cl)N1CCC(c2nc3ccccc3o2)CC1 | n | n | n | n | x | x
O=C(c1cccs1)N1CCN(c2ccc([N+](=O)[O-])cc2F)CC1 | n | 62 | n | n | n | n
COC(=O)c1ccc(NC(=S)N2CCC(C(N)=O)CC2)cc1 | n | n | n | n | x | x
COc1ccccc1COCC(O)CNCCCN1CCOCC1 (stereo not given) | n | 62 | n | n | n | n
CC(CSc1ncccn1)Cn1c(Br)nc2c1c(=O)[nH]c(=O)n2C (stereo not given) | n | n | n | n | x | x
Fc1ccccc1CN1CCN(Cc2cccc3ccccc23)CC1 | n | 73.8 | n | n | n | n
Cc1ccc(OCCNCCC(=O)O)cc1 | n | 57 | n | n | n | n
Cc1ccc(C(C)C)cc1OCCOCCN1CCCC1 | n | 54.0 | n | n | n | n
CNc1nc(Nc2ccc(C)c(C)c2)c2nccnc2n1 | n | n | n | n | x | x
COc1ccc(CN2CCCC(C(=O)N3CCCC3)C2)c(OC)c1OC (stereo not given) | n | 93.2 | n | n | n | n
O=C(Nc1sc2c(c1C(=O)N1CCOCC1)CCCCC2)c1ccccc1F | n | n | n | n | x | x
CCN1CCN(CCNC(=O)CCCN2C(=S)NC(C)(C)CC2C)CC1 (stereo not given) | n | 71 | n | n | n | n
CCC(C)(C)n1nnnc1CN(Cc1cccnc1)Cc1cc2cccc(C)c2[nH]c1=O | n | n | n | n | x | x
O=C(COc1ccc(F)cc1)N/N=C/c1cccc2cccnc12 | n | 59 | n | n | 28 | 86
CCN1CCN(CC(=O)n2c(C)c(C)c3ccccc32)CC1 | n | 73.8 | n | n | n | n
SMILES | TEAD-YAP block | MITF primary | GPR151 ag | FBW7 act | MITF confirm | AS interf ctr
Cc1ccc(C)c(NC(=O)CSc2nc3c(c(-c4ccco4)c2C#N)CCCC3)c1 | n | n | n | n | x | x
COc1ccccc1CNc1cnn(C23CC4CC(CC(C4)C2)C3)c(=O)c1Cl | n | n | n | n | x | x
CS(=O)(=O)N1CCN(Cc2ccccn2)CC1 | n | 76.7 | n | n | n | n
COc1ccc(NC(=O)CN(C)CC(=O)Nc2ccccc2SC)cc1 | n | 74.5 | n | n | n | n
CCOc1ccccc1OCC(=O)Nc1ccc2c(c1)OCO2 | n | n | n | n | x | x
Cc1cc(OCCOCCNC(C)(C)C)cc(C)c1Cl | n | n | n | n | x | x
O=C(c1ccccc1F)N1CCN(c2ccc(-c3ccccn3)nn2)CC1 | n | 118.8 | n | n | 109.9 | 100.6
Cc1cc(C)n(-c2cccc(F)c2)c(=O)c1C(=O)O | n | n | n | n | x | x
COc1cc(CN2CCN(Cc3ccccc3C)CC2)cc(OC)c1O | n | 59 | n | n | n | n
C/C(=N/NC(=O)c1cc(C2CC2)[nH]n1)c1ccc(Cl)s1 | n | n | n | n | x | x
Cc1cc(NC(=O)NC(=O)c2cccc(Cl)c2)n[nH]1 | n | n | n | n | x | x
COc1ccc(C(CC(=O)O)NC(=O)c2ccco2)cc1OC (stereo not given) | n | n | n | n | x | x
C/C=C/c1ccc(OCCCCNCCN2CCOCC2)c(OC)c1 | n | 61 | n | n | n | n
COc1ccccc1N1CCN(CCCOc2ccc(F)cc2)CC1 | n | 60 | n | n | n | n
Cc1ccccc1Cc1c(C)nc2nc(SCC(=O)N3CCC(C)CC3)nn2c1C | n | n | n | n | x | x
CCOc1ccccc1OCCCOc1ccccc1C=O | n | n | n | n | x | x
CC(=O)c1ccc(N2CCN(C(=O)Nc3ccc(C)cc3)CC2)cc1 | n | n | n | n | x | x
COc1ccc(CN2CCC(N3CC(C)OC(C)C3)CC2)cc1 (stereo not given) | n | 87 | n | n | n | n
COc1ccc(/C=C(\C#N)c2ccccn2)c(OC)c1OC | n | n | n | n | x | x
CC(=O)N1c2ccccc2NC2=C(C(=O)CC(C)(C)C2)C1c1cccs1 (stereo not given) | n | n | n | n | x | x
Cc1ccc(C(C)C)c(OCCNCc2ccco2)c1 | n | 55 | n | n | n | n
O=C(Nc1ccc2c(c1)N(C(=O)c1ccco1)CC2)c1cccs1 | n | n | n | n | x | x
O=C(c1cc(-c2ccccc2)nc2ccccc12)N1CCN(c2ccccc2)CC1 | n | n | n | n | x | x
Cc1ccc(OCCOCCN2CCN(C)CC2)c([N+](=O)[O-])c1 | n | 87.1 | n | n | n | n
CCOc1cc(CN2CCN(C3CCCC3)CC2)ccc1OC | n | 53 | n | n | n | n
SMILES | TEAD-YAP block | MITF primary | GPR151 ag | FBW7 act | MITF confirm | AS interf ctr
CC(=O)Nc1ccc(S(=O)(=O)N2CCN(Cc3ccccc3[N+](=O)[O-])CC2)cc1 | n | n | n | n | x | x
COCCOCC(O)CN1CCN(c2ccc(C)cc2)CC1 (stereo not given) | n | 51.7 | n | n | n | n
CSCCCNC(=O)Cn1nnnc1CN1C[C@@H](C)O[C@@H](C)C1 | n | n | n | n | x | x
COc1ccc(NC(=O)CC(NCc2ccccn2)C(=O)O)cc1 (stereo not given) | n | 110.2 | n | n | 107.4 | 100.3
C/C=C/c1ccc(OCCOCCN(C)C)c(OC)c1 | n | 70 | n | n | n | n
Cc1c(S(=O)(=O)N2CCN(c3cccc(C(F)(F)F)c3)CC2)c(=O)n(C)c(=O)n1C | n | n | n | n | x | x
CN1CCCN(Cc2cc(F)ccc2F)CC1 | n | 70 | n | n | n | n
CCOC(=O)c1c(-c2ccc(C)o2)csc1NC(=O)CN1CCCCC1C (stereo not given) | n | 56.5 | n | n | n | 39.3
